Results from PubChem BioAssay (NCATS).
Results filed as inconclusive are left out. Active and inactive are the calls of the source. Calls follow the shape of the dose curve; as a rule, active = well fitted inhibition curve with a large enough effect; inconclusive = small, poorly fitted or top-dose-only effect; inactive = no such curve, though single readings can be large or run the other way.

Assay: qHTS to identify inhibitors of the type 1 interferon - major histocompatibility complex class I in skeletal muscle: primary screen against the NCATS Mechanism Interrogation Plate v5.0 (MIPE) Libary (AID 1347411); also: nearly all actives have a fitted effect of over 65% in size;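 as to activity change, negative = inhibition: plate controls were vehicle for no effect and reference inhibitor for full effect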
Settings: iHSKM cells + IFN-b, HiBiT-tagged MHC-I luminescence, 24 h; series mostly up to 45.8 µM; activity change, negative = inhibition: at the top concentration
Text: Assay Submitter (PI): Travis B. Kinder Ph.D. & James Inglese Ph.D.
Assay Development and Screening Technology Laboratory (ADST)
National Center for Advancing Translational Sciences (NCATS), Rockville, MD
National Institute of Health (NIH), Bethesda, Maryland
Idiopathic inflammatory myopathies, collectively referred to as myositis, are a group of rare autoimmune diseases characterized by skeletal muscle inflammation, weakness, and usually accompanied by systemic pathologies of the skin, lungs, or vasculature. Current immunosuppressive therapies and glucocorticoids are often not curative and are accompanied by harsh side effects, especially in children with juvenile myositis. We initiated a drug repurposing and development program to identify more targeted, less toxic therapeutics to treat myositis. Although its cause is not known, muscle from a subset of patients have an abundance of the inflammatory type 1 interferon (IFN) and a down-stream product major histocompatibility complex class I (MHC class I), which are both thought to contribute to damage and weakness. We conducted quantitative high throughput screening on 6,576 compounds (4,679 unique) through a series of cell-based assays to identify those that inhibit the IFN-stimulated expression of MHC class I in muscle precursor cells (myoblasts). The compound identification and evaluation strategy utilized a primary screen with reporter-tagged MHC class I in genome-engineered myoblasts, ATP content counter screen for viability, HLA-ABC immunofluorescence secondary screen, and HLA-B RT-qPCR tertiary screen.
The primary screen utilized CRISPR/Cas9 genome-engineering of immortalized human myoblasts, C25cl48, where a pro-luminescent reporter HiBit was fused to the C-terminus of endogenous MHC class I allele HLA-B*08:01 (HLA-B HiBit myoblasts). HiBit is an 11 amino acid fragment of NanoLuc luminescent reporter (Promega Corporation), and when complexed to the larger LgBit fragment, the reconstituted enzyme produces light in the presence of furimazine substrate (Schwinn et al., 2018). Briefly, HLA-B HiBit myoblasts were plated into 1536-well plates, treated with 4.0 ng/ml human IFN-beta and 2,480 compounds from the NCATS Mechanism Interrogation Plate v5.0 (MIPE5.0) in an 11-point, 1:3 titration with a high final concentration of 46 uM. After 24 hrs of treatment, cells were assayed by Nano-Glo HiBiT Lytic Detection System (Promega) and luminescence measured by a ViewLux 1430 Ultra HTS (Perkin Elmer).
Schwinn MK, Machleidt T, Zimmerman K, Eggers CT, Dixon AS, Hurst R, Hall MP, Encell LP, Binkowski BF, Wood K V. 2018. CRISPR-Mediated Tagging of Endogenous Proteins with a Luminescent Peptide. ACS Chem Biol 13:467-474. doi:10.1021/acschembio.7b00549
PROTOCOL TABLE (as described by Inglese et al., 2007)
SEQUENCE No. (e.g., 1, 2, 3, etc.); […] (e.g., Cells, Incubation, Reagent, etc.); VALUE; DESCRIPTION
1a; Cells; 5 uL; Use a Multidrop Combi (Thermo Scientific) to seed 300 cells/well into 24 Greiner 1536 well white/solid bottom, high base, TC plates in 5 ul/well of iHSKM growth medium (GM) without dexamethasone into columns 1+2. Add metal lids with gas-exchange holes
1b; Cells; 5 uL; Use a Multidrop Combi (Thermo Scientific) to seed 300 cells/well into 24 Greiner 1536 well white/solid bottom, high base, TC plates in 5 ul/well of iHSKM GM without dexamethasone + 4 ng/ml IFN-b into columns 3 - 48. Add metal lids with gas-exchange holes
2; Incubate; 1 hr; Incubate at 37 C, 5% CO2, 95% RH
3; Compounds; 23 nl; Use Pin Tool (Wako) to transfer DMSO control, ruxolitinib IFN-b inhibitor control [High Concentration = 80 uM final, 16-pt, 1:2 in duplicate], and library compounds in DMSO
4; Incubate; 24 hrs; Incubate at 37 C, 5% CO2, 95% RH
5; Dispense; 2.5 ul; Use BioRAPTR FRD (Beckman Coulter) to add HiBit lytic reagent
6; Incubate; 10 min; Incubate in the dark at ambient temperature for lysis
7; Detector; 5 sec; Measure luminescence with ViewLux 1430 Ultra HTS (Perkin Elmer). […]
Potency is read from the fitted curve at half-maximal effect.

Structure (SMILES)	activity change, negative = inhibition	Potency
N[C@@H](CC(=O)N1CCn2c(nnc2C(F)(F)F)C1)Cc1cc(F)c(F)cc1F	-28.3% (inactive)	
COC1CCC(C(=O)c2ccc3nc4c(cc3c2)CCCO4)CC1 (stereo not given)	-0.171% (inactive)	
CC[C@@H]([C@H](C)O)n1ncn(-c2ccc(N3CCN(c4ccc(OCC5CO[C@@](Cn6cncn6)(c6ccc(F)cc6F)C5)cc4)CC3)cc2)c1=O (stereo not given in full)	-4.4% (inactive)	
CNC(=O)c1c(-c2ccc(F)cc2)oc2cc(N(CCO)S(C)(=O)=O)c(C3CC3)cc12	-9.35% (inactive)	
CO[C@@H]1C(N(C)C(=O)c2ccccc2)C[C@H]2O[C@]1(C)n1c3ccccc3c3c4c(c5c6ccccc6n2c5c31)C(=O)NC4=O (stereo not given in full)	-40.5% (inactive)	
COc1cc2nccc(Oc3ccc(NC(=O)Nc4ccc(F)cc4F)c(F)c3)c2cc1OC		10.4 µM (active)
CNC(=O)[C@H](Cc1ccccc1)NC(=O)[C@H](CC(C)C)[C@H](CSc1cccs1)C(=O)NO	18.6% (inactive)	
Cc1cnc(-c2cc(N3CCN(C(=O)CCS(C)(=O)=O)CC3)ncc2Cl)c(C)c1	0.273% (inactive)	
CN1C(=O)C[C@H](C(=O)N[C@@H](Cc2cnc[nH]2)C(=O)N2CCC[C@@H]2C(N)=O)NC1=O	-2.68% (inactive)	
O=C(c1ccc(C(=O)N2CCC(N3CCCC3)CC2)c(Nc2ccccc2)c1)N1CCC(N2CCCC2)CC1	7.64% (inactive)	
COc1cc2ncn(-c3cc(OCc4ccccc4S(C)(=O)=O)c(C#N)s3)c2cc1OC	-14.8% (inactive)	
C[C@@]1(c2cc(-c3cncnc3)c(F)cc2F)CCSC(N)=N1	-7.15% (inactive)	
C[C@]12CC[C@@H]3c4ccc(O)cc4CC[C@H]3[C@H]1[C@@H](O)[C@@H](O)[C@H]2O	9.54% (inactive)	
CN[C@@H]1CN(c2ccc3c(=O)c(C(=O)O)cn(-c4nccs4)c3n2)C[C@@H]1OC		5.09 µM (active)
COc1ccnc(CS(=O)c2nc3ccc(OC(F)F)cc3[nH]2)c1OC (stereo not given)	-29.2% (inactive)	
O=C(O)CCNc1cc(N2CCc3ccccc3CC2)nc(-c2ccccn2)n1	4.69% (inactive)	
CN(C(Cc1ccc(OS(=O)(=O)c2cccc3cnccc23)cc1)C(=O)N1CCN(c2ccccc2)CC1)S(=O)(=O)c1cccc2cnccc12 (stereo not given)	3.42% (inactive)	
Cc1ccc(C2=Nc3ccc(Cl)cc3OC2)cc1	7.45% (inactive)	
O=C(O)c1nc(=O)[nH]c(=O)[nH]1	-11.5% [at 15.5 µM] (inactive)	
C[C@@H]1C[C@H]2[C@@H]3CCC4=CC(=O)C=C[C@]4(C)[C@@]3(F)[C@@H](O)C[C@]2(C)[C@@]1(O)C(=O)CO	-22.9% (inactive)	

Structure (SMILES)	activity change, negative = inhibition	Potency
O=c1[nH]nc(OCCCc2ccc(Cl)cc2)c(NCc2cccnc2)c1Br	-41.3% (inactive)	
COC(=O)[C@H](c1ccccc1Cl)N1CCc2sccc2C1	15.9% (inactive)	
NS(=O)(=O)c1cc(Cl)c(Cl)c(S(N)(=O)=O)c1	2.26% (inactive)	
COc1nccc(-c2c(-c3ccc(F)cc3)ncn2C2CCNCC2)n1	-11.6% (inactive)	
CCCCC(F)(F)[C@@]1(O)CC[C@H]2[C@H](CC(=O)[C@@H]2CCCCCCC(=O)O)O1	-1.06% (inactive)	
Cc1cnc(CNC(=O)c2c(=O)c3ccc(N4CCCN(C)CC4)nc3n3c2sc2ccccc23)cn1	-4.9% [at 8.44 µM] (inactive)	
Cc1cccc(Nc2nc(N[C@@H]3CCCC[C@H]3N)ncc2C(N)=O)c1		13.1 µM (active)
N#Cc1ccc(Oc2ccc3c(c2)COB3O)cc1	-29.9% (inactive)	
N#CC(c1ccnc(NCCc2cccnc2)n1)c1nc2ccccc2s1 (stereo not given)		14.7 µM (active)
Cn1c(=O)c(Oc2ccc(F)cc2F)cc2cnc(NC3CCOCC3)nc21	-4.83% (inactive)	
Cc1ccccc1-n1c(Cn2nc(-c3cccc(O)c3)c3c(N)ncnc32)nc2cccc(C)c2c1=O		20.8 µM (active)
CN[C@@H](C)[C@H]1[C@H](O)C[C@@]2(C)[C@@H]3CC[C@H]4C(C)(C)[C@@H](NC)CC[C@@]45C[C@@]35CC[C@]12C	36.7% [at 8.44 µM] (inactive)	
Cc1cc(OCCCS(C)(=O)=O)cc(C)c1-c1cccc(COc2ccc3c(c2)OC[C@H]3CC(=O)O)c1	-0.397% (inactive)	
CS(=O)(=O)c1ccc(C2=C(c3ccccc3)C(=O)OC2)cc1	-6.84% (inactive)	
COc1cccc(OC)c1-c1cc(C(=O)NC2(C(=O)O)C3CC4CC(C3)CC2C4)nn1-c1ccnc2cc(Cl)ccc12 (stereo not given)	13% (inactive)	
CN1C(=O)C(Cc2c[nH]c3ccccc23)NC1=S (stereo not given)	4.04% (inactive)	
Cc1ccc(S(=O)(=O)Nc2nc3ccccc3nc2Nc2ccc3nsnc3c2)cc1	-3.24% [at 15.5 µM] (inactive)	
N#Cc1c(N(CC(=O)O)CC(=O)O)sc(C(=O)O)c1CC(=O)O	0.636% (inactive)	
C[C@@H](N)c1ccc(C(=O)Nc2ccnc3[nH]ccc23)cc1		16.5 µM (active)
CC[C@H](C)C(=O)O[C@H]1C[C@H](O)C=C2C=C[C@H](C)[C@H](CC[C@@H](O)C[C@@H](O)CC(=O)O)[C@H]21	0.768% (inactive)	
